Test results from the GenesisPotency data set.
Screen size: about 290,000 compounds; about 3,000 (1%) were called active. Cut-off read from the data, not from the text of the source: active = inhibition mostly above about 36% (no sharp cut-off); inactive = mostly below about 34%. The entries come from a sample that favours actives as a whole.

Target: T1, Nucleotide-binding oligomerization domain-containing protein 1, Homo sapiens (UniProt Q9Y239)
T1 sequence (whole entry): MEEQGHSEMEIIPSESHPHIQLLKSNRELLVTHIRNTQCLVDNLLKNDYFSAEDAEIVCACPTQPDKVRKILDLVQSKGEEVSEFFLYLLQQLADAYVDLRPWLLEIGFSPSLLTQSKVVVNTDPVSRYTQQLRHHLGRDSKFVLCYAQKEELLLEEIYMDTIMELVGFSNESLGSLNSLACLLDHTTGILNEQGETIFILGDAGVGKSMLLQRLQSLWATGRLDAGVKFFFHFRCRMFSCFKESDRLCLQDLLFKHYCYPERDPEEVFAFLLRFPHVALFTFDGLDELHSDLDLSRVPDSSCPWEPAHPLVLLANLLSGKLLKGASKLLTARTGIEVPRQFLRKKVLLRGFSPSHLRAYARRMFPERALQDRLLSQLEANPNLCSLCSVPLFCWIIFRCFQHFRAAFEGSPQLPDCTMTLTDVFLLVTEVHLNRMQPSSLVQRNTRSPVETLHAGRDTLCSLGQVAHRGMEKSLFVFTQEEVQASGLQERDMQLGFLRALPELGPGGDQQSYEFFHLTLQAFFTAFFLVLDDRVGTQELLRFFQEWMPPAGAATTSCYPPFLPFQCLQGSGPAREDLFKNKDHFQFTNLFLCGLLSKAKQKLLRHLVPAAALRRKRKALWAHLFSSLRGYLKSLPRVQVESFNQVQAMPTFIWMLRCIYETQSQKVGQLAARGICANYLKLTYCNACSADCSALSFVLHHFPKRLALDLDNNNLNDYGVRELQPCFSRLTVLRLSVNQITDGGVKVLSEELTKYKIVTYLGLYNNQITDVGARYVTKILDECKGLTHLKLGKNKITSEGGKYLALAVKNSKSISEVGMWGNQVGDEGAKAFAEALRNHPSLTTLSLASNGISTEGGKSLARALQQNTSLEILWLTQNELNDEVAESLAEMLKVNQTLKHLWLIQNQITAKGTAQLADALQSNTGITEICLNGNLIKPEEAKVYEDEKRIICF
Assay: NOD1 signaling inhibitors, primary screen, cell-based, luminescence, uHTS (AID 1578)

outcome, active:
CCOc1cc(S(=O)(=O)NCc2ccncc2)ccc1Cl
Cc1ccc(-n2nc3c(=O)n(C(C)C(=O)NCCc4cccs4)nc(C)c3c2C)cc1 (stereo not drawn)
O=C(NCc1ccccc1)C1=C[C@@H](c2csc3ccccc23)C[C@@H](OCCCCO)O1
COc1ccccc1N1CCN(c2nc(C)nc3c2oc2ccccc23)CC1.Cl
O=C(Nc1nnc(-c2ccccc2)o1)c1ccc(Cl)cc1
CC1=Nc2ccccc2/C1=C/c1sc(=N)n(-c2nccs2)c1O
Cc1cccc(CS(=O)(=O)c2ncc(Cl)c(C(=O)Nc3nnc(C(C)C)s3)n2)c1
COc1cccc(NC(=O)CN(C)CC(=O)Nc2ccc(C)c([N+](=O)[O-])c2)c1
O=C(Nc1nnc(-c2ccc3c(c2)CCCC3)o1)c1ccccc1
O=C(N/N=C/c1ccccn1)c1cc(-c2ccccc2)nc2ccccc12
Cc1ccc(C(=O)NC(=C(Cl)Cl)S(=O)(=O)c2ccccc2)cc1
CC(=O)N1CCCc2cc(S(=O)(=O)N3CCCC(C(=O)N4CCN(c5cccc(Cl)c5)CC4)C3)ccc21 (stereo not drawn)
CCOC(=O)c1sc(NC(=O)CSc2nc3c(cc2C#N)CCCCCC3)c(C#N)c1C
O=C(Nc1ccccc1)C1=C(c2ccccc2)S(=O)(=O)CCS1(=O)=O
COc1ccc(-n2c(C)c(C(C)=O)c3cc(OC(C)=O)ccc32)cc1
O=C(Nc1nnc(-c2ccccc2Cl)o1)c1ccc(S(=O)(=O)N2CCCCCC2)cc1
CC(=O)c1c(C)[nH]c(C(=O)OCC(=O)Nc2ccc(C)cc2[N+](=O)[O-])c1C
CCS(=O)(=O)c1ncc(Cl)c(C(=O)Nc2ccc(S(=O)(=O)N(C)c3ccccc3)cc2)n1
O=C(NCCCSc1ccccc1)c1cc(Br)ccc1O
COc1cc(OC)cc(C(=O)Nc2nc(-c3ccccc3)c(-c3ccccc3)o2)c1
Cc1ccc(-c2c3c(nc4sc(C(N)=O)c(N)c24)CCC3)cc1
c1ccc(N2CCN(c3ncnc4sc5c(c34)CCC5)CC2)cc1
O=c1c2c(nc3c(-c4cccc(Br)c4)c[nH]n13)CCCC2
CC1=C(C(=O)OCc2ccc3c(c2)OCO3)C(c2ccc(Cl)cc2)NC(=O)N1 (stereo not drawn)
Cc1ccc2[nH]c3c(N4CCN(Cc5ccccc5)CC4)ncnc3c2c1
Cc1cc(C)c(C(=O)/C=C/c2cccc3ccccc23)c(=O)[nH]1
O=C(NC1CCCCC1)C(c1cccnc1)N(C(=O)CCl)c1ccccc1Cl (stereo not drawn)
CCN(Cc1ccccc1)S(=O)(=O)c1ccc(C(=O)Nc2nnc(C3CC3)o2)cc1
CCCc1nnc(NC(=O)c2nc(S(=O)(=O)Cc3cccc(C)c3)ncc2Cl)s1
Clc1ccc(-c2csc3ncnc(NCCN4CCOCC4)c23)cc1
Cc1ccc(-c2csc(N3CCC(NS(=O)(=O)c4ccc5c(c4)OCCO5)CC3)n2)cc1
COc1cccc(-n2nnnc2S(C)(=O)=O)c1
COc1cc(OC)c(N(C)S(=O)(=O)c2cccc(C(=O)OCC(=O)c3c[nH]c4ccccc34)c2)cc1Cl
Cc1ccc(-c2csc(NC3OC(=O)c4ccccc43)n2)cc1 (stereo not drawn)
CCC(=O)Nc1ccc(C(=O)Cn2ncc(Cl)c(Cl)c2=O)cc1
O=C(Oc1cc2oc(=O)cc(-c3ccccc3)c2cc1Cl)C1CCCCC1
N#C/C(=C(/O)COC(=O)CSc1ccc2ccccc2c1)c1nc2ccccc2[nH]1
COc1ccc(NC(=O)Cn2nnc(-c3ccccc3NS(=O)(=O)c3ccc(OC)cc3)n2)cc1
O=C(NCCCSc1ccccc1)c1cc(Cl)ccc1O
CCOc1ccc(-n2c(C)c(C(C)=O)c3cc(OC(C)=O)ccc32)cc1
COc1ccc(-n2c(C)c(C(C)=O)c3cc(O)ccc32)cc1
COc1ccc(CCNc2ncnc3sc(C)cc23)cc1OC.Cl
Cc1ccc(-n2nc3c(=O)n(C(C)C(=O)NCCC4=CCCCC4)nc(C)c3c2C)cc1 (stereo not drawn)
O=C(CCl)c1cc2c3c(c1)CC(=O)N3CCC2
O=C(CSc1nnc2c(n1)[nH]c1ccccc12)NC1CCCCC1
Cc1ccc(OCC(=O)c2cc(C)n(Cc3cccs3)c2C)c([N+](=O)[O-])n1
O=C(NCc1ccco1)c1sc(=S)n2c1[nH]c(=O)c1ccccc12
O=[N+]([O-])c1cccc(S(=O)(=O)Nc2nc3ccccc3nc2Nc2cccc(S(=O)(=O)N3CCCCC3)c2)c1
CS(=O)(=O)Nc1ccccc1C(=O)Nc1cc(Cl)cc(Cl)c1
COc1cccc(Nc2nc(NCCO)c3ccccc3n2)c1.Cl
O=[N+]([O-])c1cc(Cl)c(O)c2ncccc12
CC1=C(C(=O)NC2CCCc3c2cnn3-c2ccc(F)cc2F)OCCO1 (stereo not drawn)
Cc1ccc(C(=O)Nc2ccccc2-c2ccccc2)cc1[N+](=O)[O-]
COc1cccc(C(=O)/C=C/Nc2ccc(S(=O)(=O)Nc3cccc(C(C)=O)c3)cc2)c1
CC(Oc1ccc(Br)cc1)C(=O)Nc1nc(-c2ccccn2)cs1 (stereo not drawn)
COc1ccc(CNC(=O)c2cc3c(C)nc4ccccc4c3o2)c(OC)c1
COc1ccc(-c2nn(-c3ccccc3)cc2/C=N/NC(=O)c2ccc(Br)o2)cc1
COc1ccc(C)cc1NC(=O)CSc1ccc(-c2ccccn2)nn1
Cc1c(C(=O)N2CCN(Cc3ccc4c(c3)OCO4)CC2)sc2ncnc(N3CCN(c4ccccc4)CC3)c12
C=C(C)C(=O)O[C@H]1C/C(C)=C\C(=O)/C=C(\C)[C@H](O)[C@@H]2OC(=O)C(=C)[C@@H]21
O=C(Sc1cccc2cccnc12)c1ccc(F)cc1
CCn1c(=O)c2c(cnn2C)c2ccccc21
COc1cccc(C(=O)Nc2ccc3nc(N4CCN(c5ncccn5)CC4)cc(C)c3c2)c1OC
COc1ccc(CCNc2ncnc3c2oc2ccccc23)cc1OC.Cl
C#Cc1ccc([C@@H]2C=C(C(=O)N3CCN(Cc4ccccc4)CC3)O[C@H](OCCCCO)C2)cc1
C=CCn1nc([N+](=O)[O-])nc1Sc1cccc2cccnc12
CC(=O)c1c(O)c(C)c(O)c2c1OC1=CC(=O)C(C(C)=O)C(=O)[C@@]12C (stereo partly drawn)
O=C(Nc1nccs1)c1sc2cc(Cl)ccc2c1Cl
